# Screening data from PubChem.
# In the library only some 21% were active in any assay of this set; here they are far more common.
# Pf growth 96h = Primary qHTS for delayed death inhibitors of the malarial parasite plastid, 96 hour incubation; hit rate 6.9% among 320,000; Potency, µM (titrated, usually from 28.7 µM), inactives show top-dose activity change, negative = inhibition, actives largely listed as inhibitors; P. falciparum luciferase reporter growth, 96 h; further: potency means the concentration at half of the fitted maximal effect; on the % scale 0 is the no-effect control and ±100 the full control effect
#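 Erythrocytes infected with luciferase-expressing P. falciparum were dispensed at 2% hematocrit and 0.05% parasitemia (final), then incubated with compounds 96 hours at 37 C in 5% CO2. Luminescence after detection reagent addition reported growth.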
# NS1 inh = qHTS Assay for Inhibitors of Influenza NS1 Protein Function | Potency, µM (series often up to 46.1 µM), inactives show top-dose activity, positive = more growth | hit rate 0.4% among 270,000 | AID 2326, 2010; calls by dose curve; further: potency means the concentration at half of the fitted maximal effect; actives are rising curves; nearly all actives have a fitted effect of over 50% in size
#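 OD600 was taken as the measure of yeast growth restored by compound in an NS1-expressing S. cerevisiae strain. Cells had been washed out of glucose medium and diluted 1:100 into galactose -URA medium, pH 6.0.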
# Sm TGR block = qHTS Assay for the Inhibitors of Schistosoma Mansoni Peroxiredoxins; Schistosoma mansoni thioredoxin glutathione reductase (TGR), Q962Y6; purified TGR, DTNB reduction, TNB absorbance 405 nm; Potency, µM (series often up to 114 µM), for inactives: at the top dose activity change, negative = inhibition, actives largely listed as inhibitors; hit rate 3% among 360,000; further: potency means the concentration at half of the fitted maximal effect; on the % scale 0 is the no-effect control and ±100 the full control effect; nearly all actives have a fitted effect of over 60% in size
#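 TGR 20 nM + NADPH 100 uM (dispensed conc.), cpd preinc 15 min RT; start with NADPH (500 uM addition) then DTNB (15 mM addition). Kinetic TNB absorbance, 405 nm filter. Four-parameter Hill fit across titration.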
# Shiga toxin inh = A qHTS for Small Molecule Inhibitors of Shiga Toxin | Vero cells, Shiga toxin protein synthesis inhibition reporter | inhibition, % at 38.7 µM | hit rate 9.2% among 290,000; in the data active means inhibition mostly above about 28%, no sharp cut-off; inactive means mostly below about 43%; further: 0% is about no effect
# CHX counter = Cycloheximide Counterscreen for Small Molecule Inhibitors of Shiga Toxin; hit rate 12% among 300,000; cell reporter, cycloheximide protein synthesis inhibition counterscreen; max response, %; in the data active means max response mostly above about 13%, no sharp cut-off; inactive means mostly below about 14%; further: read at 38.3 µM for the half of the compounds with a filed dose; 0% is about no effect
# Pf growth 48h = Primary qHTS for delayed death inhibitors of the malarial parasite plastid, 48 hour incubation. hit rate 5.9% among 310,000. P. falciparum luciferase growth in erythrocytes, 48 h. Potency, µM (highest dose often 28.7 µM), for the others: top-dose activity change, negative = inhibition, hits mostly inhibitors; further: potency means the concentration at half of the fitted maximal effect; on the % scale 0 is the no-effect control and ±100 the full control effect
#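 Cell-based growth assay: transgenic P. falciparum expressing firefly luciferase, cultured in red cells within RPMI 1640 containing 0.5% w/v Albumax, 24 mM bicarbonate and gentamycin. A drop in luciferase activity indicates inhibition.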
# Starred values were filed as active, the others as inactive; u = inconclusive; x = not tested or not shown; + = active, no number; [ ] = remark or other dose. Unless noted, the call rests on the fitted dose curve; in most records, active means well fitted curve in the direction sought with a large enough effect; inconclusive means small, poorly fitted or top-dose-only effect, or another doubt; inactive means no such curve, though single readings can be large; an effect the other way counts as inactive or inconclusive.
SMILES,Pf growth 96h,NS1 inh,Sm TGR block,Shiga toxin inh,CHX counter,Pf growth 48h
O=c1c2c(nc3c(-c4ccc(Cl)cc4)c[nH]n13)CCC2,-12.8%,x,-9.9%,12.8,-0.8,10.4µM*
CCn1c(SCC(=O)N2CCc3ccccc32)nnc1-c1c[nH]c2ccccc12,x,-28.0%,5.1%,-10.8,-2.2,9.28µM*
COc1ccc(C2C=C(c3ccc(Br)s3)Nc3ncnn32)cc1OC (centres undefined),-2.9%,7.5%,50.1µM*,-1.9,-2.7,u
O=C1N(Cc2cccnc2)C[C@@H]2C[C@@H](c3cccc(OC4CCCC4)c3)N3CCC[C@@]123,42.2%,-2.2%,-17.5%[57.1 µM],-17.0,1.3,8.28µM*
COc1cccc(N2C(=O)CC(N3CCC(c4nc5ccccc5[nH]4)CC3)C2=O)c1 (centres undefined),0.2%,-78.3%,-14.9%,6.8,3.6,0.0%
COc1ccc(NC(=O)c2ccc(NC(=O)CCS(=O)(=O)c3cccs3)cc2)cc1OC,x,x,2.5%,x,x,x
C=CCn1c(SCc2nc3ccccc3nc2C)nnc1-c1ccoc1C,7.4%,2.3%,44.7µM*,-10.9,5.9,u
COC(=O)c1cc(C)nc2c1c(=O)nc(SCc1ccccc1Cl)n2C1CC1,x,x,0.1%,x,x,x
CCC(=O)Nc1cccc(NC(=S)NC(=O)c2cccc(C)c2)c1,145.1%,-11.7%,39.8µM*,113.6*,60.2*,180.3%
Cc1ccc(CNC(=O)CCCN2C(=O)CCn3nc(-c4cn(C)c5ccccc45)cc32)cc1,x,x,-5.3%,x,x,x
CCCCn1c(SCC(=O)NCc2ccco2)nnc1-c1ccco1,x,4.1%,44.7µM*,2.1,1.9,-25.7%
COc1ccc(C(=O)Nc2cnn(Cc3c(F)cccc3Cl)c2)cc1OC,u,-12.0%,7.2%,20.1,12.4*,u
Cc1ccc(NC(=O)COC(=O)c2ccc(S(=O)(=O)N3CCCC3)cc2)cc1,32.1%,x,0.5%,x,x,27.8%
O=C(NCCc1ccccc1)C(=O)Nc1nccs1,32.5%,4.7%,-8.6%,-11.5,0.7,92.3%
O=[N+]([O-])c1cccc(NC(=S)Nc2nc(-c3ccccc3Cl)cs2)c1,30.2%,1.8%,-18.6%,74.7*,32.8*,u
Cc1ccc(C(=O)N2CCCC(N(C)Cc3ccccc3)C2)s1 (centres undefined),-16.8%,-9.1%,-7.6%,-5.3,-2.2,-2.6%
COC(=O)C1=C(c2ccc(OC(F)(F)F)cc2)C[C@@H]2CC[C@H]1N2C(=O)NCCNC(C)=O,27.5%,x,-2.5%,x,x,u
COc1ccc(S(=O)(=O)N2CCOCC2)cc1NC(=O)CN1CCCCCC1,39.7%,x,u,-3.4,1.5,-4.2%
CCOC(=O)N/N=C(\C)c1ccc(C)c([N+](=O)[O-])c1,0.0%,u,-3.0%,55.7,15.7*,43.2%
CCCOc1ccc(N2C(=O)CC(N3CCN(c4ccccc4OC)CC3)C2=O)cc1 (centres undefined),-4.7%,-33.1%,50.1µM*,-12.4,0.9,x
C#CCOc1ccc2ccccc2c1/C=C(/C#N)c1ccc(C(=O)O)cc1,-5.0%,-10.3%,1.3%,x,3.3,u
COc1cccc(-c2noc(-c3cccnc3)n2)c1,u,-18.6%,6.2%,68.4*,33.6*,250.4%
Cc1ccc(Cl)cc1Nc1nc(-c2cccnc2)cs1,-7.2%,-85.1%,-12.7%,x,17.2*,u
CC[C@H](C)[C@H](NC(=O)[C@H](Cc1ccc(O)cc1)NC(=O)[C@H](Cc1cnc[nH]1)NC(=O)[C@H](CCCNC(=N)N)NC(=O)[C@H](CC(C)C)NC(=O)[C@H](C)NC(=O)[C@H](CO)NC(=O)[C@H](Cc1ccc(O)cc1)NC(=O)[C@H](Cc1ccc(O)cc1)NC(=O)[C@H](CCCNC(=N)N)NC(=O)[C@H](C)NC(=O)[C@H](CCSC)NC(=O)[C@H](CC(=O)O)NC(=O)[C@H](CCC(=O)O)NC(=O)[C@H](C)NC(=O)[C@@H]1CCCN1C(=O)[C@H](C)NC(=O)[C@H](CC(=O)O)NC(=O)[C@H](CCC(=O)O)NC(=O)CNC(=O)[C@@H]1CCCN1C(=O)[C@H](CC(N)=O)NC(=O)[C@H](CC(=O)O)NC(=O)[C@@H]1CCCN1C(=O)[C@H](CCCCN)NC(=O)[C@H](CO)NC(=O)[C@@H]1CCCN1C(=O)[C@@H](N)Cc1ccc(O)cc1)C(=O)N[C@@H](CC(N)=O)C(=O)N[C@@H](CC(C)C)C(=O)N[C@H](C(=O)N[C@H](C(=O)N[C@@H](CCCNC(=N)N)C(=O)N[C@@H](CCC(N)=O)C(=O)N[C@@H](CCCNC(=N)N)C(=O)N[C@@H](Cc1ccc(O)cc1)C(N)=O)[C@@H](C)O)[C@@H](C)CC,x,x,x,-5.6,-2.3,x
COc1cccc(OCc2nnc(-c3cccs3)o2)c1,25.1%,-4.5%,1.0%,32.5*,33.2*,77.8%
SMILES,Pf growth 96h,NS1 inh,Sm TGR block,Shiga toxin inh,CHX counter,Pf growth 48h
O=c1[nH]c2ccccc2nc1/C=C/c1ccccc1,-1.2%,-5.8%,-5.7%,58.9*,44.9*,60.5%
O=C(NC(=S)NC1CCCCCC1)c1cncc(Br)c1,25.7%,9.5%,-20.7%,84.9*,39.7*,60.0%
Cc1ccc(C)c(CN2C(=O)c3ccccc3S(=O)c3ccc(C(=O)N4CCN(c5cccc(Cl)c5)CC4)cc32)c1 (centres undefined),x,x,2.9%,x,x,x
Cc1ccc(OCCCCNC(C)(C)C)c([N+](=O)[O-])c1,3.7µM*,2.0%,-7.6%,-14.8,0.7,u
O=C(c1cccc(OC2CCN(Cc3cccc(OCCO)c3)CC2)c1)N1CCCC1,8.28µM*,-3.5%,-5.7%,-5.6,-3.6,-23.9%
O=C(Nc1cccc(C(F)(F)F)c1)c1cc(-c2ccc(Cl)s2)nc2ccccc12,x,x,3.9%,x,x,x
Cc1ccc(-c2csc(NC(=O)N3CCOCC3)n2)cc1,2.8%,-4.2%,x,110.8*,37.8*,31.9%
COc1ccc(C(C)=O)cc1CC(=O)Nc1cccc(S(=O)(=O)N2CCOCC2)c1,7.38µM*,x,8.0%,x,x,13.1µM*
Cc1ccc(NC(=O)C2(c3ccccc3)CCOCC2)c([N+](=O)[O-])c1,0.0%,3.0%,4.9%,3.9,-3.3,-5.5%
O=C(/C=C/c1cccc([N+](=O)[O-])c1)c1cccs1,u,-34.1%,-21.5%,-6.0,8.7,-1.0%
CCOc1ccc(C(=O)Nc2ccc(NC(=S)NC(=O)CC)cc2)cc1Cl,u,7.2%,6.8%,-8.6,-4.6,-6.6%
Clc1ccc(Nc2nc(-c3cccnc3)cs2)cc1,10.4%,-2.2%,-21.5%,119.1*,41.3*,x
CCCC[C@@H]1C[C@H]1[C@@H](NC(=O)c1cccs1)c1ccc(Cl)cc1,9.28µM*,-56.4%,-8.6%,-12.6,-3.2,u
COc1ccccc1N1CCN(c2ncnc3onc(C)c23)CC1,x,x,10.4%,x,x,x
COc1ccc(C2C=C(c3ccc(C)cc3)Nc3ncnn32)cc1 (centres undefined),-4.2%[5.75 µM],-141.4%,28.2µM*,18.2,14.3,11.7µM*
C/C(=N\NC(=S)NC(C)C)c1ccc(-n2ccnc2)cc1,x,11.4%,-25.1%,-13.7,-0.5,u
N#Cc1ccc(CN2CCN(C(=O)CNC(=O)Cc3ccccc3)CC2)cc1,0.0%,x,-27.4%,x,x,-15.3%
CCCCCCCCCCCCOCCOCCOCCOCCOCCOCCOCCOCCOCCO,10.7µM*,x,x,5.5,-1.4,u
CC(C)CC(=O)Nc1ccc(C(=O)COC(=O)Cc2n[nH]c(=O)c3ccccc23)cc1,-3.4%,x,-14.2%,x,x,u
N#C/C(=C\C1=C(N2CCOCC2)C(=C/c2cccc([N+](=O)[O-])c2)/CC1)C(=O)Nc1ccccc1F,9.28µM*,-7.4%,6.9%,-6.7,-5.2,u
O=C(NCc1ccc(Cl)cc1)c1cnc(N2CCCCC2)c2ccccc12,x,x,-0.5%,x,x,x
O=C(NCc1nnc(SCC(=O)N2CCN(c3ccccc3)CC2)o1)c1c(F)cccc1Cl,10.4µM*,-18.1%,-6.6%,-6.2,-2.5,-15.6%
CCc1sc(/C=C(/C#N)C(N)=S)cc1[N+](=O)[O-],u,x,u,29.1,5.3,40.1%
O=C(Oc1ccc(Br)cc1C(=S)N1CCOCC1)c1ccc(F)cc1,12.4%,-44.1%,-22.6%,-32.7,-1.9,1.6%
CCOC(=O)c1ccccc1NC1c2ccccc2C(=O)N1C1CCN(C(=O)OCC)CC1 (centres undefined),u,-74.4%,-0.6%,-2.9,6.8,1.65µM*
